Records with an inconclusive call do not appear. Active and inactive are the calls of the source. Unless noted, the call rests on the fitted dose curve; in most records, active means well fitted curve in the direction sought with a large enough effect in the repeat runs; inconclusive means weak or mixed curves; inactive means no such curve, though single readings can be large; an effect the other way counts as inactive or inconclusive.

Test [1] can be described thus: qHTS assay to identify small molecule agonists of the vitamin D receptor (VDR) signaling pathway - cell viability counter screen (AID 743224). Further: nearly all actives have a fitted effect of over 50% in size. Further: potency means the concentration at half of the fitted maximal effect. The gist of the method: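 Luminescence from CellTiter-Glo, read after 30 min at room temperature, reports viability of VDR-bla cells treated with compounds for 16 h at 37C in the wells used for the beta-lactamase FRET read.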
A general note: In qHTS, concentration-response curves come from the screen itself.

Test [2] is described as follows: qHTS assay to identify small molecule antagonists of the vitamin D receptor (VDR) signaling pathway - cell viability counter screen (AID 743225). Further: nearly all actives have a fitted effect of over 50% in size. Further: potency means the concentration at half of the fitted maximal effect. The gist of the method:
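Luminescent cell viability (CellTiter-Glo) in VDR-bla HEK 293T cells after 16 h compound exposure at 37C in the presence of 3 nM final 1-alpha,25-dihydroxy vitamin D3.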

The nature of test [3]: qHTS assay to identify small molecule agonists of the NFkB signaling pathway (AID 1159509; active means well fitted curve in the direction sought with a large enough effect in the signal ratio in the repeat runs, not every such curve was filed as active; the % refers to the signal ratio; further: series mostly up to about 61 µM). Put shortly:
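After overnight attachment, reporter cells received test compounds, DMSO or positive controls and were incubated 5 hr at 37 C. FRET substrate was then added for 1.5 hr at room temperature before dual-emission fluorescence reading.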

Test [4] in a line: qHTS assay to identify small molecule agonists of the NFkB signaling pathway - cell viability counter screen (AID 1159515; calls by dose curve; further: series mostly up to about 61 µM; nearly all actives have a fitted effect of over 55% in size). Put shortly:
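Luminescence from CellTiter-Glo (30 min, room temperature) gives viability, measured in the same wells as the beta-lactamase reporter read. Cells were NFkB-bla ME-180, 2,000 per well, treated 5 hr with compounds.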

Test [5] in a line: qHTS assay to identify small molecule agonists of the endoplasmic reticulum stress response signaling pathway (AID 1159516; active means well fitted activation curve with a large enough effect in the signal ratio in the repeat runs, not every such curve was filed as active; the % refers to the signal ratio). The gist of the method:
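Read-out is beta-lactamase cleavage of a FRET substrate (405 nm excitation; 460 and 530 nm emissions) in ESRE-bla HeLa cells after a 5 hr compound exposure at 37 C. Substrate incubation ran 2 hr at room temperature.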

Test [6] is described as follows: qHTS assay to identify small molecule agonists of the endoplasmic reticulum stress response signaling pathway - cell viability counter screen (AID 1159517; calls by dose curve;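 further: HeLa cells carrying an ER stress response element beta-lactamase reporter; series mostly up to about 61 µM; nearly all actives have a fitted effect of over 50% in size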). Put shortly: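 Luminescence readout: CellTiter-Glo, 30 min RT, same wells as the ESRE-bla reporter read. HeLa ESRE-bla, 1,500 cells/well, o/n 37 C; cpd 5 hr 37 C/5% CO2.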
The nature of test [7]: qHTS assay to identify small molecule agonists of the AP-1 signaling pathway - cell viability counter screen (AID 1159525; calls by dose curve; further: nearly all actives have a fitted effect of over 55% in size). The gist of the method:
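ME-180 AP-1-bla, 2500 cells/well, Opti-MEM + 0.5% dialyzed FBS; overnight 37 °C; cpd 15-pt titration, 5 h 37 °C; CellTiter-Glo 30 min RT; luminescence read; normalised to TOAB and DMSO controls.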

The nature of test [8]: qHTS assay to identify small molecule agonists of the AP-1 signaling pathway (AID 1159526; calls by dose curve).
Test [9] is described as follows: qHTS assay to identify small molecule antagonists of the retinoid acid receptor (RAR) signaling pathway - cell viability counter screen (AID 1159551). Further: nearly all actives have a fitted effect of over 35% in size. Put shortly: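 Luminescent ATP quantitation (CellTiter-Glo) gave cell viability in C3RL4 cells exposed to test chemicals for 6 h at 37 C alongside 1 uM final retinol.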
Test [10] can be described thus: qHTS assay to identify small molecule antagonists of the retinoid-related orphan receptor gamma (ROR-gamma) signaling pathway - cell viability counter screen (AID 1159520). Further: nearly all actives have a fitted effect of over 50% in size. The gist of the method:
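Tet-on ROR gamma CHO cells (1,000/well) were plated 4 hr, given compounds in DMSO for 2 hr at 37 C, then induced with 1 uM final doxycycline for 16 hr. Viability was read as ATP by CellTiter-Glo luminescence after 30 min.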

A short description of test [11]: qHTS assay to identify small molecule agonists of the RXR signaling pathway - cell viability counter screen (AID 1159529). Further: nearly all actives have a fitted effect of over 50% in size. Further: potency means the concentration at half of the fitted maximal effect. The gist of the method: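 Same-well viability check after the LiveBLAzer FRET read: CellTiter-Glo added, luminescence measured after 30 min at room temperature. Reporter HEK 293T cells had been treated with compounds for 16 hr following a 5 hr preincubation.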

The nature of test [12]: qHTS assay to identify small molecule antagonists of the retinoic acid receptor (RAR) signaling pathway (AID 1159552; further: nearly all actives have a fitted effect of over 50% in size). The gist of the method:
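Readout: luciferase luminescence, 30 min post-reagent at RT. Setup: C3RL4 RARE reporter cells, compounds plus retinol 1 uM final, 6 hr incubation at 37 C and 5% CO2.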

Test [13] is described as follows: qHTS assay to identify small molecule agonists of the retinoic acid receptor (RAR) signaling pathway (AID 1159553). The gist of the method: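 Luminescence from a RARE-driven luciferase reporter in C3RL4 cells served as the read-out, measured after 30 min with detection reagent at room temperature. Compounds in DMSO were applied for 6 hr at 37 C following overnight seeding.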

Test [14] concerns the target Nuclear receptor ROR-gamma (Homo sapiens) (UniProt P51449). Put plainly: qHTS assay to identify small molecule antagonists of the retinoid-related orphan receptor gamma (ROR-gamma) signaling pathway (AID 1159521). The gist of the method: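 CHO cells expressing RORγ under a TET-on promoter, luciferase under RORE control. Dox 1 uM final, 16 h; compounds added 2 h prior. Luminescence decrease measured.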

The target of test [15] is Retinoic acid receptor RXR-alpha (Homo sapiens) (UniProt P19793). Description: qHTS assay to identify small molecule agonists of the RXR signaling pathway (AID 1159527; calls by dose curve; further: nearly all actives have a fitted effect of over 35% in size). The gist of the method:
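Beta-lactamase reporter assay, agonist format. Engineered HEK 293T line, charcoal-stripped FBS at 2%, overnight (16 hr) exposure, fluorescence at 460 and 530 nm after 405 nm excitation.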

Chain of Retinoic acid receptor RXR-alpha (Homo sapiens) (P19793 whole entry, looked up): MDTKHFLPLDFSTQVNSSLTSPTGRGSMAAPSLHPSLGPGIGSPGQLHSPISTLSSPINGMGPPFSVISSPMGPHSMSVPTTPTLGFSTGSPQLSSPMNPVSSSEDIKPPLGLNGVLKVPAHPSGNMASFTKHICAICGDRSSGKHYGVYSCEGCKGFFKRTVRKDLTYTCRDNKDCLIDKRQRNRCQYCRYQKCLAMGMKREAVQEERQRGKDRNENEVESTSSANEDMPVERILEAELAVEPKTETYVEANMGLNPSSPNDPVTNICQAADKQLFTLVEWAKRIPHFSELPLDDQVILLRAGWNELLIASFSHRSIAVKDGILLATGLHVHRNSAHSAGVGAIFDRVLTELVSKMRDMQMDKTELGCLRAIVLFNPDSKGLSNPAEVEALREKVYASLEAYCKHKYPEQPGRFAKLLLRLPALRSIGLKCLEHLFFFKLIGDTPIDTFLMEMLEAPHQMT

As to `O=C(OC1CCCCC1)c1ccccc1C(=O)OC1CCCCC1`, the Potency in test [1] is 46 µM (active); in test [2] it was 32.6 µM (active). For the same compound, the compound was called inactive in [3], in test [5] and in test [8]. In addition, the Potency result in [4], in test [6], in test [7] and in test [9] was “inactive” in each case.

For the compound `CCOS(C)(=O)=O`, the Potency entry in test [1], in [2], in test [4], in [6], in test [10] and in [7] was “inactive” in each case. The Potency entry in [11], in test [9], in test [12] and in test [13] was “inactive” in each case. In addition, the call in test [3], in test [5] and in test [8] was inactive.

For the compound `CCO[C@H]1O[C@@H]2OC3(C)CC[C@H]4[C@H](C)CC[C@@H]([C@H]1C)[C@@]24OO3`, the Potency entry in test [1], in [2], in [4], in test [6], in test [7] and in test [11] was “inactive” each time. The Potency result in [9], in test [12] and in [13] was “inactive” each time. Further, the outcome in test [3] and in test [5] was inactive.

For `CN1[C@@H]2CC[C@H]1CC(OC(=O)c1cc(Cl)cc(Cl)c1)C2` (stereo partly drawn), the Potency entry in test [1], in test [2], in test [4], in test [6], in test [10] and in test [7] was “inactive” each time. Further, the Potency result in test [9] and in test [13] was “inactive” each time. Moreover, the result in test [3], in [5] and in [8] was inactive. For the same compound, the Potency in test [11] was 3.79 µM (active).

For the compound `O=C1C(Cl)C(CCl)CN1c1cccc(C(F)(F)F)c1` (stereo not drawn), the Potency result in test [1], in test [2], in test [4], in [6], in test [10] and in test [7] was “inactive” throughout. Moreover, the Potency result in test [9] was “inactive”. In addition, the compound was classed as inactive in test [3], in test [5] and in test [8].

For `Brc1ccccc1`, the Potency result in test [1], in [2], in test [4], in test [10], in [14] and in [7] was “inactive” throughout. The Potency entry in test [15], in test [11], in test [9], in test [12] and in [13] was “inactive” each time. Moreover, the outcome in test [3], in test [5] and in test [8] was inactive.

On to `CCOP(=S)(Oc1ccc([N+](=O)[O-])cc1)c1ccccc1` (stereo not drawn), for which the Potency entry in test [1], in test [2], in test [4], in test [6], in test [10] and in test [7] was “inactive” in each case. For the same compound, the Potency result in test [11], in test [9], in [12] and in test [13] was “inactive” throughout. Moreover, the result in [3], in test [5] and in test [8] was inactive.

With `CN1C[C@H](CNC(=O)OCc2ccccc2)C[C@@H]2c3cccc4c3c(cn4C)C[C@H]21`, the Potency entry in test [1], in test [2], in test [4], in test [6], in test [10] and in test [7] was “inactive” in each case. For the same compound, the Potency result in [11], in [9], in test [12] and in [13] was “inactive” each time. Further, the compound was classed as inactive in test [3] and in test [5].

As to `COCC(C)N(C(=O)CCl)c1c(C)csc1C` (stereo not drawn), the Potency entry in test [2], in test [4], in [6], in test [10], in test [7] and in test [9] was “inactive” throughout. For the same compound, the call in test [3] and in [5] was inactive.

As for `ClCCCCBr`, the Potency result in test [1], in test [2], in [4], in test [10], in test [14] and in [7] was “inactive” in each case. Moreover, the Potency result in test [15], in test [11], in test [9], in test [12] and in test [13] was “inactive” in each case. The compound was called inactive in test [3], in test [5] and in [8].

Regarding `Cl/C=C\C[N+]12CN3CN(CN(C3)C1)C2`, the Potency result in test [1], in test [2], in [4], in [6], in test [14] and in test [7] was “inactive” throughout. For the same compound, the Potency entry in test [15], in test [11] and in [9] was “inactive” throughout. Further, the result in test [3], in test [5] and in test [8] was inactive.

The record behind these values is PubChem BioAssay (Tox21).
